# In PubChem BioAssay (Tox21):
# Activity calls are given as the source filed them. Calls follow the shape of the dose curve; as a rule, active = well fitted activation curve with a large enough effect in the repeat runs; inconclusive = weak or mixed curves; inactive = flat fitted curve, though single readings scatter.
# Molecular target: KiSS-1 receptor (Homo sapiens) (UniProt Q969F8)
# Assay: Human kisspeptin (KISS1R) small molecule agonists, calcium flux assay in KISS1R-HEK293 cells (AID 1920064)
# Settings: KISS1R-HEK293, calcium flux fluorescence, agonist; series mostly up to 76.8 µM; activation: at the top concentration
# Source text: National Center for Advancing Translational Sciences [NCATS]
# Division of Preclinical Innovation [DPI]
# U.S. Environmental Protection Agency [EPA]
# National Institutes of Environmental Health Sciences [NIEHS]
# National Toxicology Program [NTP]
# U.S. Food and Drug Administration [FDA]
# Kisspeptin and its receptor KISS1R play key roles in mammalian reproduction due to their involvement in the onset of puberty and control of the hypothalamic-pituitary-gonadal axis such as regulates GnRH release from the hypothalamus. The kisspeptin/KISS1R system also plays a direct role in peripheral organs (including the ovary, testis, uterus, and placenta) and is implicated in reproductive diseases such as miscarriage and polycystic ovary syndrome (PCOS). Abnormal KISS1R activity is associated with abnormal puberty, infertility, endometriosis, and hormone-dependent tumors. The KISS1 receptor (KISS1R, also called GPR54), a G-protein-coupled receptor (GPCR), acts (through phospholipase C) to increase intracellular inositol trisphosphate and then release intracellular calcium stores. Cell-based KISS1R-HEK293 assay is using HEK293 cells that have been genetically engineered to express the human KISS1R, which activity can be measured by calcium signaling. A compound/drug can activate (agonist) KISS1R that can be monitored by levels of intracellular calcium.
# KISS1R-HEK293 cells developed by Codex Corp contain human KISS1R gene, which was stably integrated into HEK 293 cells. The compound activation can be detected by fluorescence intensity via calcium flux assay. This cell line has been used to screen the Tox21 10K compound library to identify agonists of KISS1R.
# KISS1R-Hek293 cells were dispensed at 1500 cells/4uL/well in 1536-well black wall/clear bottom plates using a multidrop dispenser. After the assay plates were incubated at a 37 C/5% CO2 incubator for 18 hours, 4 microL of Calcium Dye Solution was added to each well. The plates were incubated at 37 C for 1 hour. And then 23 nL of compounds dissolved in DMSO, positive controls, or DMSO only was transferred to the assay plate by a pin tool station. The fluorescence intensity in the plates was measured using FDSS 7000EX kinetic plate reader with a filter set of Ex/Em=480/540 for 3 min at 1 sec intervals. Each test compound was measured at 15 concentrations and in triplicates.
# % is scaled to controls: 0 for no effect and ±100 for the full control effect.
# KiSS-1 receptor (Homo sapiens), sequence (Q969F8 whole entry, looked up): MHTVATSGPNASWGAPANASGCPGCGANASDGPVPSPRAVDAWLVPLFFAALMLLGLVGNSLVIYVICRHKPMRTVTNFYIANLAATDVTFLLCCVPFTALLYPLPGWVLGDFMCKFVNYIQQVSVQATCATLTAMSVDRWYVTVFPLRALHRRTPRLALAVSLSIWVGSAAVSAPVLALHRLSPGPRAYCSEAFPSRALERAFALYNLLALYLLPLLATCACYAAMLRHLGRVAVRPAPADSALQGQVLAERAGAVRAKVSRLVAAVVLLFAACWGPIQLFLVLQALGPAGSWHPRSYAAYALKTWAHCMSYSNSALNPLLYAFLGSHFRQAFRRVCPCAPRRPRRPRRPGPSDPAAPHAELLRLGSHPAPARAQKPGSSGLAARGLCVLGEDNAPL
Structure (SMILES),activation,Potency
CCCCCCCCS,-3.13% (inactive),
Cc1ccc(/C(=C\CN2CCCC2)c2ccccn2)cc1,,inactive
CCCCCCC(C)(C)C(=O)O,3.28% (inactive),
O=Cc1ccc(C(=O)O)cc1,0.21% (inactive),
CC/C=C\CCOC(=O)C(C)C,-1.18% (inactive),
CC(=O)c1cccc([N+](=O)[O-])c1,-4.49% (inactive),
O=[N+]([O-])c1ccc(/C=C/c2ccc([N+](=O)[O-])cc2S(=O)(=O)O)c(S(=O)(=O)O)c1,,inactive
CCCCC(C)C(=O)O (stereo not given),-1.81% (inactive),
Cc1nc(C)c(C)nc1C,-2.63% (inactive),
CC(C)CCCCCOC(=O)CS,-3.48% (inactive),
Cc1ccc(C(=O)c2cc(O)c(O)c([N+](=O)[O-])c2)cc1,,inactive
C=C1C[C@H]2[C@@H]3C=C(C)C4=CC(=O)CC[C@]4(C)[C@H]3CC[C@]2(C)[C@@]1(OC(C)=O)C(C)=O,,inactive
COc1ccc2c(c1)CCCC2=O,-0.461% [at 35.3 µM] (inactive),
CC(C)(C)NC(N)=O,1.55% (inactive),
CC(C)(C)NCCO,-1.06% (inactive),
CCCCCCCCCCCCCC,-1.36% (inactive),
CC(C=O)c1ccccc1 (stereo not given),-1.67% (inactive),
CN(C)CCOC(c1ccc(Cl)cc1)c1ccccn1 (stereo not given),-0.219% [at 35.3 µM] (inactive),
O=S(=O)(O)CCN1CCN(CCO)CC1,-0.559% (inactive),
CCOc1ncc(F)c(=O)[nH]1,-2.49% [at 35.3 µM] (inactive),

Structure (SMILES),activation,Potency
CC(C)CC(C)(N)C#N (stereo not given),0.887% (inactive),
c1ccsc1,-0.302% (inactive),
CCCCCCCCCCCCCCCCC,-0.967% (inactive),
CN1[C@@H]2CC[C@H]1CC(NC(=O)n1c(=O)[nH]c3ccccc31)C2 (stereo not given in full),-0.823% [at 35.3 µM] (inactive),
CCC(=O)OC(C)(C)C1CC=C(C)CC1 (stereo not given),-0.289% (inactive),
Cn1sccc1=O,,inactive
CCc1ccccc1O,,inactive
C1CCCNCCC1,-0.0911% (inactive),
Cc1ccc(N)cc1[N+](=O)[O-],0.334% (inactive),
NCCN1CCNC1=O,-2.51% (inactive),
C=CCCC,-1.85% (inactive),
NS(=O)(=O)c1ccccc1Cl,0.236% (inactive),
CN(CC1(C)CCCO1)S(=O)(=O)c1ccc(Cl)c(S(N)(=O)=O)c1 (stereo not given),-0.5% [at 35.3 µM] (inactive),
C#C[C@]1(O)CC[C@H]2[C@@H]3CCC4=CC(=O)CC[C@@H]4[C@H]3CC[C@@]21C,,inactive
CCC/C=C/C=O,,inactive
CN/C(=C\[N+](=O)[O-])NCCSCc1ccc(CN(C)C)o1,,inactive
C/C(=C(\CCO)SS/C(CCO)=C(\C)N(C=O)Cc1cnc(C)nc1N)N(C=O)Cc1cnc(C)nc1N,0.319% [at 35.3 µM] (inactive),
CC(=O)CCC(C)C,-4.47% (inactive),
CCCc1ccc(N)cc1,-4.01% (inactive),
Oc1ccc2c(c1)OC[C@@H](N1CCC(O)(c3ccc(F)cc3)CC1)[C@H]2O,-1.25% [at 35.3 µM] (inactive),
